Source: the supplement of paper PMC8371130
Where a name gives a salt, the structure may show the parent alone.

Test system: HL-1
Experiment: relative cell viability (CellTiter-Glo) vs DMSO control (% of DMSO control); higher = more viable cells
Procedure, shortened: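 Viability of HL-1 mouse atrial cardiomyocytes was assessed by CellTiter-Glo luminescence and normalised to vehicle-treated control cells. Cells were plated in 384-well plates at 1000 cells per well with compounds at 40, 200, 1000 or 5000 nM in 0.01% DMSO, and one day later were placed at 1% O2 for 48 h, then reoxygenated for 24 h, or kept in normoxia for the same duration.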

[1] = oxygen condition: hypoxia 48 h (1% O2) + reoxygenation 24 h, 40 nM
[2] = oxygen condition: hypoxia 48 h (1% O2) + reoxygenation 24 h, 200 nM
[3] = oxygen condition: hypoxia 48 h (1% O2) + reoxygenation 24 h, 1000 nM
[4] = oxygen condition: hypoxia 48 h (1% O2) + reoxygenation 24 h, 5000 nM
[5] = oxygen condition: normoxia 72 h, 40 nM
[6] = oxygen condition: normoxia 72 h, 200 nM
[7] = oxygen condition: normoxia 72 h, 1000 nM
[8] = oxygen condition: normoxia 72 h, 5000 nM

Structure (SMILES)	relative cell viability [1]	relative cell viability [2]	relative cell viability [3]	relative cell viability [4]	relative cell viability [5]	relative cell viability [6]	relative cell viability [7]	relative cell viability [8]
C[C@]12CCC(=O)C=C1C=C[C@@H]1[C@@H]2CC[C@@]2(C)[C@H]1CC[C@@]2(O)CCC(=O)O [Potassium Canrenoate]	100	96.7	97.6	103	101	98.6	94.2	108
CC(C)NCC(O)c1ccccc1Cl (centres undefined) [Clorprenaline HCL]	104	102	106	117	105	102	103	108
CC(C)N(CCNC(=O)CN1CCCC1=O)C(C)C [Pramiracetam]	104	103	106	112	98.6	104	107	111
CC(=O)O[C@@]12CO[C@@H]1C[C@H](O)[C@@]1(C)C(=O)[C@H](O)C3=C(C)[C@@H](O)C[C@@](O)([C@@H](OC(=O)c4ccccc4)[C@H]21)C3(C)C	86.6	102	105	113	105	105	103	124
CCC1(c2ccc(N)cc2)CCC(=O)NC1=O (centres undefined) [Aminoglutethimide]	104	99.3	89.1	72.3	99.4	93.8	92.1	66.7
C/C=C(\C)C(=O)N[C@@H](c1ccccc1)[C@@H](O)C(=O)O[C@H]1C[C@@]2(O)[C@@H](OC(=O)c3ccccc3)[C@@H]3[C@]4(OC(C)=O)CO[C@@H]4C[C@H](O)[C@@]3(C)C(=O)[C@H](OC(C)=O)C(=C1C)C2(C)C [Cephalomannine]	24.9	28	23.6	28	21.5	21.7	20.2	25.3
C=CCN1CC[C@]23c4c5ccc(O)c4O[C@H]2C(=O)CC[C@@]3(O)[C@H]1C5 [Naloxone HCl]	109	103	104	117	104	104	109	113
COc1ccc(OC)c(C(O)C(C)N)c1 (centres undefined) [Methoxamine HCl]	107	102	101	102	102	105	80.9	123
CNCC(=O)c1ccc(O)c(O)c1 [Adrenalone HCl]	97.4	101	106	108	99.1	105	99.6	107
O=C(O[C@H]1C[C@H]2CC[C@@H](C1)[N+]21CCCC1)C(O)(c1ccccc1)c1ccccc1 [Trospium chloride]	95	98.6	90.1	105	103	95.1	95.8	101
C=C1C[C@@H]2[C@H](CC[C@]3(C)C(=O)CC[C@@H]23)[C@@]2(C)C=CC(=O)C=C12 [Exemestane]	108	98.9	107	105	107	106	124	112
CN(C)C(=O)Oc1cccc([N+](C)(C)C)c1 [Neostigmine bromide]	106	100	97.4	113	101	105	103	109
O=C1CC[C@@]2(O)[C@H]3Cc4ccc(O)c5c4[C@@]2(CCN3CC2CC2)[C@H]1O5 [Naltrexone HCl]	102	106	99.6	108	107	106	113	110
Cc1cccc(Cc2c[nH]cn2)c1C [Detomidine HCl]	100	94.5	101	103	92.9	88.2	98.6	113
C=CC[C@]1(O)CC[C@H]2[C@@H]3CCC4=CC(=O)CCC4=C3C=C[C@@]21C [Altrenogest]	105	110	106	108	104	107	102	105
CN1[C@@H]2CC(O)C[C@H]1[C@@H]1O[C@@H]12 (some centres undefined) [Scopine]	98.4	101	100	105	94.7	99.2	96.5	105
COC(=O)C1=CCCN(C)C1 [Arecoline]	105	108	106	111	109	112	109	111
O=P1(NCCCl)OCCCN1CCCl (centres undefined) [Ifosfamide]	110	117	124	109	103	101	117	112
CC(O)(CS(=O)(=O)c1ccc(F)cc1)C(=O)Nc1ccc(C#N)c(C(F)(F)F)c1 (centres undefined) [Bicalutamide]	106	107	107	104	106	111	110	107
C[C@]12CC[C@H]3[C@@H](CC[C@@]45O[C@@H]4C(O)=C(C#N)C[C@]35C)[C@@H]1CC[C@@H]2O [Trilostane]	101	104	108	107	113	116	102	108
CCC(COC(=O)c1cc(OC)c(OC)c(OC)c1)(c1ccccc1)N(C)C (centres undefined) [Trimebutine]	104	95.7	100	103	98.5	98.1	101	104
C[N+]1(C)[C@@H]2C[C@@H](OC(=O)[C@H](CO)c3ccccc3)C[C@H]1[C@@H]1O[C@@H]12 [Methscopolamine]	99.5	101	100	106	97.5	101	101	101
Cn1c(CCCC(=O)O)nc2cc(N(CCCl)CCCl)ccc21 [Bendamustine HCL]	111	111	108	110	114	114	110	111
Cc1cccc(C)c1NC(=O)CN1CCCC1=O [Nefiracetam]	101	99.1	102	104	101	97.1	105	101
CNC1CC(N)C(O)C(OC2OC(CO)C(O)C3OC4(OC(C(N)CO)C(O)C(O)C4O)OC23)C1O (centres undefined) [Hygromycin B]	108	102	107	110	104	106	110	106
NCCc1c[nH]c2ccc(O)cc12 [Serotonin HCl]	102	96.6	99.8	107	101	101	100	113
CCOC(=O)c1cncn1[C@H](C)c1ccccc1 [Etomidate]	101	107	118	115	104	109	104	109
COc1ccc(C(CN(C)C)C2(O)CCCCC2)cc1 (centres undefined) [Venlafaxine]	97.2	96.1	101	102	102	96.1	99.5	108
